# Most compounds without a hit are left out; they make up all but 2.6% or so of the library.
# Peg3 promoter = reduces Peg3 promoter-driven luciferase expression in HeLa. HeLa PEG-Prom luciferase reporter, luminescence, overnight. inhibition, % at 20 µM. 360,000 tested, 1.7% active;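 active means inhibition of at least 50% at 20 µM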
# KKLEB tox = counter-screen for CF NF-kB inhibitors: cytotoxicity | activity change (cytotoxicity), % at 5 µM | 360,000 tested, 0.36% active | AID 602141 | KKLEB CF airway cells viability, ATPlite luminescence, overnight; hits give low values; cells stimulated with P. aeruginosa culture filtrate;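 active means corrected activity change at or below -50% at 5 µM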
# CF NFkB block = cystic fibrosis NF-kB activation inhibition. KKLEB NF-kB-GFP reporter, PAF-induced, GFP fluorescence overnight. 360,000 tested, 0.86% active. inhibition, % at 5 µM;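 active means at least 50% inhibition at 5 µM, scaled per plate between neutral and stimulator controls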;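 further: PAF is a Pseudomonas aeruginosa culture filtrate used as stimulus; plate controls were PAF-stimulated DMSO wells for no effect and unstimulated DMSO wells for full effect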
# HIF-2a block = HIF-2a inhibition | 786-0 RCC cells HIF-2a reporter, luciferase luminescence, overnight | inhibition, % at 18.8 µM | 360,000 tested, 0.72% active | AID 624352;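 active means inhibition of the luminescence signal of 40% or more relative to plate controls, in a single-dose primary screen at 18.75 µM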
# Shn3 inh set2 = Schnurri-3 reporter inhibition in Clone20 osteoblasts | Clone20 osteoblast Shn3 3'UTR firefly luciferase, 24 h | inhibition, % at 12.5 µM | 360,000 tested, 0.52% active | AID 588674;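 active means mean inhibition of at least 75% with every replicate also reaching 75%; inconclusive means mean inhibition at least 75% but some replicate below; inactive means mean inhibition below 75%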;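 further: 0% = median of neutral control wells and 100% = pilot-screen positive control compound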
# * = called active by the depositor; ? = inconclusive; . = no result given.
SMILES,Peg3 promoter,KKLEB tox,CF NFkB block,HIF-2a block,Shn3 inh set2
O=C(CCN1C(=O)/C(=C/c2ccc(F)cc2)SC1=S)NCCc1ccc(O)cc1,83.0*,-0.3,-6.3,13.0,-41.4
CC(C)(C)OC(=O)N1CCC(C(=O)N[C@H](C(=O)O)c2ccccc2)(c2ccccc2)CC1,6.7,-9.2,8.2,10.2,8.0
Cc1nc(NC(=O)c2ccc(-c3cc4ccccc4oc3=O)cc2)ccc1Br,82.2*,-1.1,3.5,9.5,-9.4
Cc1cccc(NC(=O)c2ncn3c2C(=O)N(C)CC3)c1,-0.4,16.0,-41.5,-22.8,-2.6
c1ccc(CNc2c3ccccc3nc3ccccc23)cc1,96.7*,-29.1,-85.3,44.0*,68.5
Cc1cccc(-n2c(=S)[nH]c3c(oc4ccccc43)c2=O)c1,-15.9,1.0,-6.4,-56.8,-6.9
COc1ccc(C(=O)Nc2ccccc2C(=O)N/N=C/c2cccc3ccccc23)cc1,-65.5,-88.2*,-5.8,-35.8,-18.2
Cc1ccc(C(=O)N/C(=C/c2ccc(-c3ccc([N+](=O)[O-])cc3)o2)C(=O)NCCCN(C)C)cc1,109.2*,-10.5,-0.8,-8.3,-11.4
O=C(CN(C(=O)c1csnn1)c1ccccc1F)NCc1ccccc1,2.2,2.2,7.8,5.0,2.5
COc1ccc(-c2cc(C(=O)Nc3c(C)n(C)n(-c4ccccc4)c3=O)no2)cc1OC,11.7,-1.6,1.5,2.4,.
CC12CCC(=O)C=C1CCC1C2CCC2(C)C(c3csc(N)n3)CCC12 (stereo not drawn),18.7,-18.2,38.5,-27.2,75.4
O=C(/C=C/c1ccncc1)c1ccc(NC(=O)c2ccccc2F)cc1,103.4*,-5.8,71.9*,31.4,89.5*
O=C(OCCOc1ccc(Cl)cc1)c1cc(S(=O)(=O)N2CCCCC2)ccc1N1CCOCC1,1.4,-9.6,18.6,15.4,89.8*
COc1cccc(/C=C2\SC(=S)N(CCC(=O)NCCc3ccc(O)cc3)C2=O)c1,95.4*,-8.8,13.1,28.9,-4.7
COc1nc(Nc2nc3ccccc3c(=O)[nH]2)nc2ccc(C)cc12,98.1*,-0.5,47.6,-41.2,52.4
Cc1cc(C)c(NC(=O)c2cccc(NC(=O)c3ccco3)c2)c(C)c1,73.2*,19.1,-16.7,18.3,15.9
C[C@H](O)C(=O)C1=Nc2c(nc(N)[nH]c2=O)NC1,2.3,-94.8*,11.6,3.9,-3.8
Cc1nn(CC(=O)NCCCN2CCN(C)CC2)c(=O)c2cc(-c3ccccc3)nn12,-10.9,-5.1,-7.1,-1.8,-2.2
CC(C)=CCSc1nnc([C@@H](NC(=O)OC(C)(C)C)C(C)C)o1,1.9,8.2,-1.3,6.3,24.1
NC(=S)NN=Cc1nccc2ccccc12,-57.6,-74.4*,86.7*,-155.4,79.2
CCOCC(=O)Nc1ccc(S(=O)(=O)N2CCC(c3nc4ccccc4[nH]3)CC2)cc1,13.3,1.7,-8.8,8.5,-12.4
Cc1ccc(/C=C2\SC(=S)N(CCCC(=O)Nc3nccs3)C2=O)cc1,-14.6,-4.2,2.9,48.5*,15.2
CCOc1cc(C(=S)N2CCOCC2)ccc1OC(=O)c1ccc(C)cc1,3.7,5.1,-8.6,17.7,12.0
O=C(Nc1cccc(-c2nc3ccccc3[nH]2)c1)c1cccc(NC(=O)c2ccco2)c1,104.4*,-59.1*,37.8,-51.4,42.4
CCCCN(CC)C(=O)CSc1nc2c(sc(=S)n2-c2ccc(OCC)cc2)c(=O)[nH]1,12.2,27.2,-2.2,7.1,23.3
SMILES,Peg3 promoter,KKLEB tox,CF NFkB block,HIF-2a block,Shn3 inh set2
O=C(CN1C(=O)NC2(CCc3ccccc32)C1=O)c1ccc(F)c(F)c1 (stereo not drawn),8.2,-1.8,-17.1,27.2,5.8
O=C(CCN1C(=O)/C(=C/c2ccccc2)SC1=S)Nc1cccnc1,-8.8,1.6,15.7,9.7,14.6
CC(C(=O)N1CCN(Cc2ccccc2)CC1)c1ccc([N+](=O)[O-])cc1 (stereo not drawn),1.7,-8.8,7.3,8.1,-8.7
Cc1ccc(NC(=O)c2ccc(NCCc3ccccc3)c([N+](=O)[O-])c2)cc1F,19.0,-50.3*,45.5,5.7,10.3
CC1(C)C[C@H](O)[C@]2(CO)[C@H](O)C[C@]3(C)C(=CCC4[C@@]5(C)CC[C@H](O)C(C)(C)C5CC[C@]43C)[C@@H]2C1 (stereo partly drawn),95.2*,-65.4*,69.1*,12.4,34.9
O=C(O)c1ccc(Nc2nc3ccccc3nc2NS(=O)(=O)c2cccs2)cc1,7.6,5.7,-6.8,-2.2,-29.2
CNc1nc(N/N=C/c2cc3c(cc2[N+](=O)[O-])OCO3)nc(Nc2ccccc2)n1,86.5*,-3.6,2.1,-28.4,5.1
OCCNc1ncnc2c1c(-c1ccccc1)c(-c1ccccc1)n2Cc1ccco1,6.7,-4.0,17.2,21.3,5.8
Cc1ccc(C)c(Cn2nnc3c(=O)[nH]c(C(=O)NCc4ccco4)nc32)c1,-0.7,-12.8,22.7,9.4,-28.0
O=C(O)/C=C/C(=O)Nc1ccc(Oc2ccccc2)cc1,6.2,2.3,3.9,11.9,1.8
CCCn1c(NC(=O)c2cccc(S(=O)(=O)N3CCCC3)c2)nc2ccccc21,97.4*,-12.8,73.7*,33.5,71.4
CC(=O)OCC(=O)[C@@]1(O)CC[C@H]2[C@@H]3CCC4=CC(=O)C=C[C@]4(C)[C@@]3(Cl)[C@@H](Cl)C[C@@]21C,-1.6,26.4,64.6*,24.6,4.6
COc1cc(NC(=O)Cn2cnc3sc(C)c(S(=O)(=O)N4CCOCC4)c3c2=O)cc(OC)c1OC,4.6,-9.0,3.4,-1.9,-13.0
CCN(CC)CCCNc1ccc2ncn3c4ccc(O)cc4c(=O)c1c23,22.6,-10.6,-23.5,34.2,20.7
O=C(Cn1nc(CNc2ccc(Cl)cc2)[n+]2c1CCCCC2)c1ccccc1,2.7,5.5,4.5,-2.0,-9.1
NC(=O)CC(NC(=O)c1ccccc1)c1ccc(N2CCC(Cc3ccccc3)CC2)c([N+](=O)[O-])c1 (stereo not drawn),3.2,-6.5,14.8,12.7,91.4*
Cc1cc(Br)cn2c(Cc3ccsc3)c(C(C)(C)C)nc12,-0.2,-27.1,9.3,11.3,-3.1
Cc1c(Cl)cccc1NC(=S)/C(=C(\[O-])c1ccc(Cl)s1)[n+]1ccccc1,58.1*,9.0,-7.1,-9.7,2.3
COc1ccc(C2Nc3ccc4ccccc4c3-c3c2c(=O)oc2ccccc32)cc1 (stereo not drawn),56.5*,-19.5,17.8,-14.5,56.5
CC(C)C[C@H](N)c1nnc(S(=O)(=O)Cc2cccc(F)c2)o1,66.8*,0.8,28.0,18.9,44.0
COc1ccc2oc(-c3ccc(NC(=O)c4ccc(N5CCOCC5)c([N+](=O)[O-])c4)cc3)nc2c1,28.9,-60.3*,53.5*,18.8,8.4
CC1(C)CC2(C)OC2C2(C1)N=NC(=Nc1ccccc1)O2 (stereo not drawn),72.8*,-32.8,49.4,-31.9,6.9
CSc1ccc(CCNC(=O)c2cc(C)nn2-c2ccccc2)cc1,11.6,0.0,5.0,5.9,-4.2
O=C(NNC(=O)c1ncc(Cl)c(Cl)c1Cl)c1ccc(F)cc1,-11.1,3.8,-8.2,-5.5,10.3

# Bioassay records from PubChem BioAssay.
